Results published in PubChem BioAssay.
Values without a mark were called inactive. No rule for the calls is given here.

Each molecule was assayed on Aerobactin synthetase IucA (Klebsiella pneumoniae hvKP1) (assay: IucA enzyme inhibition, primary screen, biochemical, Spectrum library (AID 1346200;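 also: 100% = wells without compound and 0% = wells lacking enzyme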)). Conditions: malachite green pyrophosphate, A620, at 8 µM, active compounds read low.

Row | SMILES | activity remaining
1 | CCOC(=O)[C@H](CCc1ccccc1)N[C@@H](C)C(=O)N1CCC[C@H]1C(=O)O | 113%
2 | CC(O)(P(=O)(O)O)P(=O)(O)O | 119%
3 | CC(=O)O[C@H]1CC[C@@]2(C)C(CC[C@]3(C)C2CC=C2C4CC(C)(C)CC[C@]4(C)CC[C@]23C)C1(C)C (some centres undefined) | 102%
4 | COc1cc2c(cc1OC)C1(O)C(=O)c3ccc(O)c(C(=O)O)c3OC1CO2 (centres undefined) | 117%
5 | O=C(/C=C(\O)c1ccccc1)c1ccccc1O | 120%
6 | COc1ccccc1OCCNCC(O)COc1cccc2[nH]c3ccccc3c12 (centres undefined) | 120%
7 | O=C(O[C@@H]1Cc2c(O)cc(O)cc2O[C@@H]1c1cc(O)c(=O)c2c(O)c(O)cc([C@H]3Oc4cc(O)cc(O)c4C[C@H]3OC(=O)c3cc(O)c(O)c(O)c3)c2c1)c1cc(O)c(O)c(O)c1 | 108%
8 | COC1=C(O)C(=O)c2c(cc3oc(C(C)=O)c(O)c3c2O)C1=O | 108%
9 | CN(C(=O)CN(CCO)CC(=O)N(C)C(C)(C)Cc1ccccc1)C(C)(C)Cc1ccccc1 | 101%
10 | CCC(=O)O[C@H]1CCC2C3CCc4cc(O)ccc4C3CC[C@@]21C (some centres undefined) | 101%
11 | CCCCC(=O)Oc1ccccc1C(=O)O | 85.8%
12 | O=c1c2ccccc2oc2ccccc12 | 117%
13 | CC(=O)N1CCCC1C(=O)O (centres undefined) | 106%
14 | O=C(Oc1cc(O)cc2c1C[C@@H](OC(=O)c1cc(O)c(O)c(O)c1)[C@@H](c1cc(O)c(O)c(O)c1)O2)c1cc(O)c(O)c(O)c1 | 122%
